As usually defined, the inhibition is the change of the read-out against control, counted positive when it falls.

The nature of test [1]: inhibitors of TNFa-induced NFkB p65 translocation, primary screen, imaging, HUVEC, MLSMR starter and 10KST1 sets (AID 438;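 active means inhibition above 20% together with a positive visual image hit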;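 further: compound added about 3h40 before a 20 min TNFalpha stimulation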;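 on inhibition: signal is the nuclear over cytoplasmic p65 intensity ratio per well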). Conditions: HUVEC TNFa-induced p65 nuclear translocation; cell count: measured here: nuclei count (cytotoxicity indicator), at 2.08 µM; inhibition: at 2 µM, stronger effect = higher value, 0% TNFa-plus-vehicle, 100% no-TNFa wells.
The nature of test [2]: reduction of polyQ htt aggregates in cells – imaging, exon1htt(103Q)mCFP cells, high-content imaging, primary screen (AID 483;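 active means visual image review flags a hit and inhibition of aggregation exceeds 20%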;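 further: compound exposure lasted 3 days before fixation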;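 on nuclei count: percent of the per-plate median nuclei count of sample wells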). Particulars: exon1htt(103Q)mCFP cell line, aggregate imaging, at 2 µM; inhibition of aggregation: stronger effect = higher value; nuclei count: measured here: cell count, toxicity.
Test [3] can be described thus: endothelial E-selectin expression blockers – imaging, HUVEC, immunofluorescence, MLSMR starter and 10KST1 sets, primary screen (AID 487;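 active means visually confirmed hit in the image check and inhibition above 20%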;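 on inhibition: signal is fraction of cell area covered by stained E-selectin grains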;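 on nuclei count: 100% = median nuclei count of all wells on the same plate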). Conditions: HUVEC TNFalpha-induced E-selectin immunofluorescence imaging, at 2 µM; inhibition: stronger effect = higher value; nuclei count: measured here: cell number, toxicity.
Test [4] is described as follows: Primary imaging screen for DUSP6 inhibitors that restore phospho-Erk in transfected HeLa cells, chemical complementation (AID 609;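 active means compounds giving at least 50% inhibition in the cell-based MKP-3 phosphatase rescue imaging test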;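 on inhibition: phospho-Erk level distribution per well compared with pooled transfected vehicle control wells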). Particulars: HeLa MKP-3 transfected, phospho-Erk imaging KS statistic, at 10 µM, cells stimulated with TPA for 15 min.
Test [5] addresses Dual specificity protein phosphatase 6 (Homo sapiens) (UniProt Q16828). Described as above. Particulars: HeLa MKP-3 transfected, phospho-Erk imaging KS statistic; at 10 µM; stronger effect = higher value; cells stimulated with TPA for 15 min.
The target in test [6] is Voltage-gated potassium channel subunit beta-2 (Rattus norvegicus) (UniProt P62483). Put plainly: inhibitors of rat Kvbeta2 reductase activity – biochemical, NADPH fluorescence, primary screen (AID 622;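 active means fluorescence slope higher than the sample average by over 3 SD, cut at about -0.22 in these data, passing the limit was not always enough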;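 further: slope of raw intensity against log time taken from 70 to 1610 s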). Particulars: recombinant KvBeta, 4-cyanobenzaldehyde reduction, at 10 µM, stronger effect = higher value.
Sequence of Voltage-gated potassium channel subunit beta-2 (Rattus norvegicus) (P62483 whole entry, looked up): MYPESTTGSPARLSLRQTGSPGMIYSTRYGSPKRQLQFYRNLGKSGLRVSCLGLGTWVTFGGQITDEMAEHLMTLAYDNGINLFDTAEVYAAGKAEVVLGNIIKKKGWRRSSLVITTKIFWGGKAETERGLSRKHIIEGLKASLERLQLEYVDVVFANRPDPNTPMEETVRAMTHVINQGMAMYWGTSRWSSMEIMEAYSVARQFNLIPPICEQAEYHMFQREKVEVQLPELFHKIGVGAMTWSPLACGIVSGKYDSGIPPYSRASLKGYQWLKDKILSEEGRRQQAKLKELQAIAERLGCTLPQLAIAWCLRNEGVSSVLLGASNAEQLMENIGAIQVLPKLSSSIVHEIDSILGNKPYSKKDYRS
The target is the same in test [7]. The experiment in a line: enhancers of rat Kvbeta2 NADPH turnover – biochemical, NADPH fluorescence, primary screen (AID 623;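 active means NADPH fluorescence slope more negative than the mean of all samples by about 3 SD, 99.7% confidence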;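 further: fluorescence intensity change per second fitted from 20 to 320 s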). Conditions: Recombinant KvBeta, NADPH fluorescence decrease slope, 10 min; at 10 µM; stronger effect = lower value.
Test [8] concerns the target Alpha-2C adrenergic receptor (Homo sapiens) (UniProt P18825). The experiment in a line: compounds altering alpha2C-coupled GIRK flux – cell-based, HEK293 alpha2C/GIRK1/2, thallium flux, primary screen (AID 624;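 active means fluorescence slope after compound addition differing from the mean of all screened samples at 99.7% confidence, in either direction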;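 further: slope of fluorescence ratio to pre-addition baseline per second over 15 to 24 s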). Conditions: thallium flux BTC fluorescence, at 10 µM, actives lie on both sides.
Test [9] in a line: loss of swimming-algae plug formation – whole organism, Chlamydomonas reinhardtii, WT vs cilia-less mutant, absorbance, 96-well, primary screen (AID 463189;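 active means inhibition at or above 50% relative to wild type and mutant plate controls; inactive means inhibition below 50%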;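 further: 0% = wild type cc124 cells in DMSO and 100% = ciliumless bld1 mutant cells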). Particulars: Chlamydomonas reinhardtii gravitaxis, OD600 absorbance, 2 days; at 10 µM; stronger effect = higher value.
The nature of test [10]: blockers of RIG-like receptor reporter activation – cell-based, Sendai virus stimulus, luciferase, 10K MLSCN set, TLR/RLR signaling modifier project, primary screen (AID 602276;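 active means inhibition at or above 50% at 10 µM; inactive means inhibition below 50%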;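 further: firefly luciferase from ISG56 promoter only with Renilla not read in this screen; 0% = Sendai virus plus DMSO and 100% = medium plus DMSO without virus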). Conditions: HEK293 RL24 IRF3 luciferase reporter, at 10 µM, stronger effect = higher value.
Test [11] is described as follows: TLR3 IRF3 reporter activation blockers – cell-based, poly I:C stimulus, luciferase, 10K MLSCN set, primary screen (AID 602277;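 active means inhibition of the reporter signal at or above 50%; inactive means inhibition below 50%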). Particulars: HEK293-TLR3 RL24 IRF3 luciferase reporter, at 10 µM, stronger effect = higher value. (In general: Reporter assays use an easily measured gene product as a stand-in for the process of interest.)
In test [12] the target is Solute carrier family 12 member 5 (Homo sapiens) (UniProt Q9H2X9). The experiment in a line: retest of KCC2 transport modulators without sodium – cell-based, HEK293 KCC2, thallium flux, secondary assay, confirmation (AID 1713;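 active means thallium flux slope above the same plate's solvent-only control mean plus 3 SD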). Conditions: FluoZin2 fluorescence, at 10 µM, stronger effect = higher value.
Sequence of Solute carrier family 12 member 5 (Homo sapiens) (Q9H2X9 whole entry, looked up): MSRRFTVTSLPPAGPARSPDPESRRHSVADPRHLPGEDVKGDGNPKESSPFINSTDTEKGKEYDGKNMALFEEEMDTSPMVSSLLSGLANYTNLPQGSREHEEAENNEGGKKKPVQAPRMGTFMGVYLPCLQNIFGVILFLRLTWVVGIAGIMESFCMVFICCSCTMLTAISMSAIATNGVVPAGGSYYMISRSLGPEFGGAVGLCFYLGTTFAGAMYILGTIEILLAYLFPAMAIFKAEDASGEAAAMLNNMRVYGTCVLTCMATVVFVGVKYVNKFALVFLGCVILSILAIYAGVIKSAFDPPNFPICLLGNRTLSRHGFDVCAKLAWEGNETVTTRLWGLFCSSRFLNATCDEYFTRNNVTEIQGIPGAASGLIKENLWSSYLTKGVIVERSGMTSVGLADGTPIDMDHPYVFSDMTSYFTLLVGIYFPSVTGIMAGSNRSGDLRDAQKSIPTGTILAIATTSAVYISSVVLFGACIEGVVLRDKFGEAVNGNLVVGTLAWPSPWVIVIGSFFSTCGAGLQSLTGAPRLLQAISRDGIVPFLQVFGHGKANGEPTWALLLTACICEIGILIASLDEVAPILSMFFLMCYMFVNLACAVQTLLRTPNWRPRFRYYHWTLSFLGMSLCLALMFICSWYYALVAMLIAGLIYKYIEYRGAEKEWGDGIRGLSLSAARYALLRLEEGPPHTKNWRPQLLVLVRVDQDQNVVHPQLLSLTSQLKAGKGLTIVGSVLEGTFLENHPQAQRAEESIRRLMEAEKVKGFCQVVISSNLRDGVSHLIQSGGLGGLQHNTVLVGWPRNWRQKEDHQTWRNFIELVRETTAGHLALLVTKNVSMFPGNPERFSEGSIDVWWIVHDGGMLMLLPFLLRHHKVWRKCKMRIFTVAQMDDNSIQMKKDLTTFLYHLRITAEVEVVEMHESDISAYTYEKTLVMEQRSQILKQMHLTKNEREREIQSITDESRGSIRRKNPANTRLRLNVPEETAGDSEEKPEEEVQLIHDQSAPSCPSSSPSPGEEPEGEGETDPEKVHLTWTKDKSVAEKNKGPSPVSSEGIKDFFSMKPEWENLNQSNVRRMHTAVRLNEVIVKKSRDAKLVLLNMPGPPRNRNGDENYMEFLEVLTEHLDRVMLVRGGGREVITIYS
For test [13] the target is unchanged. The experiment in a line: retest of KCC2 transport modulation, ouabain-free – cell-based, HEK293 KCC2, thallium flux, FluoZin2, secondary assay 2, confirmation (AID 1715;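 active means thallium flux slope more than 3 SD above or below the plate's solvent-only control mean, mostly below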;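 further: raw slope with 0.1% DMSO as baseline and bumetanide as block control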). Particulars: HEK293-KCC2, thallium flux FluoZin2 fluorescence; at 10 µM; actives lie on both sides; F/F0 rise rate, 10–20 s post-thallium.
Test [14] in a line: native HEK Tl+ uptake effects, second counter-screen – HEK cells, counterscreen 2, counter-screen for KCC2 modulator project, confirmation (AID 1718).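 Further: run without ouabain in cells lacking the KCC2 cotransporter; slope of fluorescence scaled to its starting value between 10 and 20 s.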 Particulars: HEK293 parental, thallium flux FluoZin-2 fluorescence slope; at 10 µM. For orientation: Counterscreens check selectivity or assay interference.
Test [15] in a line: PubChem AID 1714.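 Further: raw slope of fluorescence over initial fluorescence between 10 and 20 s after thallium.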 Conditions: HEK293-KCC2 + bumetanide/ouabain, thallium flux FluoZin2; at 10 µM; stronger effect = higher value.
In test [16] the target is Solute carrier family 12 member 5 (Homo sapiens) (UniProt Q9H2X9). Put plainly: modulation of KCC2 thallium flux in HEK cells – cell-based, ouabain, retest, confirmation (AID 1717;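 active means thallium flux slope beyond 3 SD from same-plate DMSO control mean in most replicates, usually higher, sometimes lower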;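 further: slope of initial-normalized fluorescence between seconds 10 and 20 after thallium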). Conditions: HEK293-KCC2, thallium flux FluoZin2 fluorescence, at 10 µM, bidirectional: low = inhibitor, high = activator.
Test [17] in a line: compound effects on native HEK Tl+ uptake – HEK cells, counterscreen 1, counter-screen for KCC2 modulator project, confirmation (AID 1716;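 active means thallium flux rate significantly above the same plate's solvent-only control wells, beyond their mean plus 3 SD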). Conditions: HEK293 parental cells, thallium flux FluoZin2, ouabain; at 10 µM; baseline-ratio fluorescence slope, 10–20 s after thallium.
Where [18] appears, read: measured here: cell density z-score.
Where [19] appears, read: measured here: nuclear c-Myc green intensity z-score.
Setting [20] is: measured here: nuclear pErk red intensity z-score, stronger effect = higher value.

Structures are written as SMILES. The list shows a part of the results. Inconclusive results are not listed. Active and inactive are the calls of the source.

Sequence of Dual specificity protein phosphatase 6 (Homo sapiens) (Q16828 whole entry, looked up): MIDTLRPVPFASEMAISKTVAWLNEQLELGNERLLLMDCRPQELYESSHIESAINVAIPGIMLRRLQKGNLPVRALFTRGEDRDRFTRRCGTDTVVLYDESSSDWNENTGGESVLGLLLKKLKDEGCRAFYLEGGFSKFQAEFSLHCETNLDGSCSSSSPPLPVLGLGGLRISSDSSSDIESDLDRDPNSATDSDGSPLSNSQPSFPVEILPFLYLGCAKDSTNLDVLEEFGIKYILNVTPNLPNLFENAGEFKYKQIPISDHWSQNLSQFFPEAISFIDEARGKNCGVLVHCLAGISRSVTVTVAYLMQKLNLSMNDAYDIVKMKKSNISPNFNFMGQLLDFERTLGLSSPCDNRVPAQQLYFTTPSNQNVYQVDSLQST
Sequence of Alpha-2C adrenergic receptor (Homo sapiens) (P18825 whole entry, looked up): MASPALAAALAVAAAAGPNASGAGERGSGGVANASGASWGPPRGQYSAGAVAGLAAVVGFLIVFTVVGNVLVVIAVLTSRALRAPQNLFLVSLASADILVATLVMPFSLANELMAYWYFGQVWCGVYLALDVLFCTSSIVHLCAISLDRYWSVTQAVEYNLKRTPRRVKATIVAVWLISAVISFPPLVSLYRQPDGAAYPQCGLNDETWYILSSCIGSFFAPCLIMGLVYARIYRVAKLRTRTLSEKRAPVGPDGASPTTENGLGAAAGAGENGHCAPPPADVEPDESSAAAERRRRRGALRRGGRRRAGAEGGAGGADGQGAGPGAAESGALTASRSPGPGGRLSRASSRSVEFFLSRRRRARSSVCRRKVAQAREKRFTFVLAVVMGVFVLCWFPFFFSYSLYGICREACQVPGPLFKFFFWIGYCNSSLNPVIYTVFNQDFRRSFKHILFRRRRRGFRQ

`COc1cc(NS(=O)(=O)c2ccc(N)cc2)nc(OC)n1`: the cell count in test [1] amounted to 482. The inhibition in test [1] is 1.1% (inactive); in test [3] it was -59.5% (inactive); in test [5], 5.79% (inactive); in test [9], 20.1% (inactive); in [10], 24.9% (inactive); in test [11], 51.9% (active). The inhibition of aggregation in [2] is -12.6% (inactive). Further, the values for the nuclei count in test [2] and in [3] were 82% and 96.6%, respectively. Also, the z-score in [4] (setting [18]) was 0.641; in test [4] (setting [19]) it was 0.795; in test [4] (setting [20]), -0.759. In addition, in test [6], the fluorescence slope was -0.439 (inactive). Besides, in test [7], the NADPH fluorescence slope is -7e-05 (inactive). The slope in test [8] was 0.00564 (inactive).
For `COc1ccc(Cl)cc1S(=O)(=O)Nc1cccc(C(=O)O)c1`, in test [12], the normalised thallium flux (F/F0 slope) is 0.00707 (inactive). The normalized thallium flux in test [13] was 0.0299 (inactive). Further, the thallium flux slope in [14] is 0.0107 (inactive).
Take `CCC1CCCCN1c1nc(-c2ccncc2)nc2ccccc12` (centres undefined): the cell count in test [1] came to 503. Further, the inhibition in [1] is 0.5% (inactive); in test [3], 12.1% (inactive); in [5], 14% (inactive); in test [9], 132% (active); in [10], 24.2% (inactive); in test [11] it was 30.3% (inactive). In addition, the inhibition of aggregation in test [2] was 7.3% (inactive). Also, the nuclei count in test [2] was 91.9%; in test [3], 126%. Besides, the z-score in [4] (setting [18]) was 1.04; in test [4] (setting [19]), -0.92; in test [4] (setting [20]), 0.299. In addition, the fluorescence slope in test [6] was -0.391 (inactive). Besides, the NADPH fluorescence slope in test [7] was -0.000148 (inactive). For the same compound, in test [8], the slope is 0.00736 (inactive).
Turning to `O=C(Nc1ccccc1F)C1C2C=CC3(O2)C1C(=O)N(c1cccnc1)C3C(=O)NC1CCCCC1` (centres undefined), the normalized thallium flux in test [15] was 0.00547 (active); in test [13], 0.0222 (active). In addition, the raw Tl+ flux slope (below DMSO = inhibition, above = activation) in test [16] is 0.0131 (active). Further, in [14], the thallium flux slope was 0.0108 (inactive).
With `Cc1cc(OCC(=O)Nc2ccc3oc(-c4ccncc4)nc3c2)ccc1Cl`, the cell count in [1] worked out at 485. Besides, the inhibition in test [1] is -6.9% (inactive); in [3] it was -81.7% (inactive); in test [5], 7.73% (inactive); in [9] it was -0.755% (inactive); in [10], -19.3% (inactive); in test [11] it was -47.1% (inactive). For the same compound, the inhibition of aggregation in [2] is -19.2% (inactive). The nuclei count in test [2] stood at 100%; in test [3], 122%. Moreover, the results for the z-score in [4] (setting [18]), in test [4] (setting [19]) and in [4] (setting [20]) were 0.451, -0.406 and -0.15, respectively. Further, the fluorescence slope in [6] is -0.458 (inactive). Besides, the NADPH fluorescence slope in test [7] is -1.3e-05 (inactive). In addition, the slope in [8] is 0.00694 (inactive).
Take `CCn1c(SCC(=O)c2ccc3ccccc3c2)nnc1-c1cccs1`: the normalised thallium flux (F/F0 slope) in test [12] is 0.00706 (inactive). The normalized thallium flux in [13] is 0.0307 (inactive). For the same compound, the thallium flux rate (normalised fluorescence) in test [17] is 0.00707 (inactive). Further, the raw Tl+ flux slope (below DMSO = inhibition, above = activation) in [16] was 0.0159 (active). The thallium flux slope in test [14] is 0.0101 (inactive).
Regarding `Cc1ccc(-c2noc(CN3CCN(Cc4ccccc4)CC3)n2)cc1`, the normalised thallium flux (F/F0 slope) in [12] was 0.0176 (inactive). For the same compound, in [17], the thallium flux rate (normalised fluorescence) was 0.00768 (inactive). In addition, the raw Tl+ flux slope (below DMSO = inhibition, above = activation) in test [16] was 0.0139 (inactive). In addition, the thallium flux slope in test [14] is 0.0101 (inactive).

For the origin of these results see PubChem BioAssay.
